# “And” between values parts separate entries of the source, which are not always exact repeats. Equal values may be shown once. About 79,000 compounds went through this panel and 15% of them were active in at least one assay; those are over-represented in the sample as a whole. A structure can be active in one record and inactive in another. The source made the active and inactive calls. Rule as the data show it: active = growth inhibition above about 70%; inactive = the rest.
# Assay: NCI Yeast Anticancer Drug Screen. Data for the rad50 strain (AID 155);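 also: 0% = growth of vehicle-only cultures of the same strain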
# Conditions: S. cerevisiae rad50 strain growth inhibition; at 5.0 µM (retest, dose inferred, filed as 0.5); stronger effect = higher value
# Outline: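 Relative growth inhibition (compound vs vehicle) was measured in yeast with a defined repair-gene alteration.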
row,Structure (SMILES),growth inhibition
1,O=c1[nH]cnc2[nH]cc(CN3CCCCC3)c12,7% (inactive)
2,NCCBr,0% (inactive)
3,CSc1ncc(COP(=S)(OCc2cnc(SC)nc2N)OCc2cnc(SC)nc2N)c(N)n1,-1% (inactive)
4,O=[N+]([O-])c1ccc(O)c(Cl)c1,-3% (inactive)
5,CCN(CC)CC(=O)c1ccc2c(ccc3ccccc32)c1,15% (inactive)
6,Cc1ccc([C@H]2N[C@@H]2c2ccccn2)cc1,-16% (inactive)
7,CCC1(C2=CCCCC2)C(=O)NC(=S)NC1=O,-101% (inactive)
8,Cn1cnc(C(=N)[Se])c1N,63% (inactive)
9,CCOC(=O)NC(=S)[S][Sb]([S]C(=S)NC(=O)OCC)[S]c1nc2ccc(N=Nc3ccc(NS(=O)(=O)c4ccc(NC(=O)C(N5CC5)(N5CC5)N5CC5)cc4)cc3)cc2s1,70% (active)
10,COc1ccccc1/C=C(/C)[N+](=O)[O-],96% (active)
11,O=c1oc2ccccc2c(O)c1C(c1ccc(OCc2ccccc2)cc1)c1c(O)c2ccccc2oc1=O,16% (inactive)
12,COc1cc(N(CCCl)CCCl)ccc1C=Nc1cccc(Cl)c1,5% (inactive)
13,O=[N+]([O-])c1cc2c([N+](=O)[O-])cccc2o1,15% (inactive)
14,ClCCN(CCCl)c1ccc(C2N(Cc3ccc(N(CCCl)CCCl)cc3Cl)CCCN2Cc2ccc(N(CCCl)CCCl)cc2Cl)cc1,2% (inactive)
15,CCN(Cc1ccccc1)CC(O)c1ccc(Cl)c(Cl)c1 (centres undefined),-3% (inactive)
16,FC1(F)C(Cl)=[C]([Hg][C]2=C(Cl)C(F)(F)C(F)(F)C(F)(F)C2(F)F)C(F)(F)C(F)(F)C1(F)F,45% (inactive)
17,CCn1c(O)c(C(=O)NC(C)c2ccc([N+](=O)[O-])cc2)c(=O)n(CC)c1=S (centres undefined),31% (inactive)
18,CC(=O)[O][Hg][c]1ccccc1N,36% (inactive)
19,CCC[CH2][Sn]1([CH2]CCC)[O]Cc2nc(C)ccc2[O]1,27% (inactive)
20,CCCCCCCCCCCCC(=O)[O][Hg][c]1ccccc1,99% (active)

row,Structure (SMILES),growth inhibition
1,CN(C)CC1CC2C3CC=C4CC(O)CCC4(C)C3CCC2(C)C1=O (centres undefined),-9% (inactive)
2,CC(=O)O.CC(=O)[O-].CC(=O)[O-].[Co+3].[NH-]CC[NH-].[NH-]CC[NH-],-5% (inactive)
3,Nc1nc(CCl)cs1,-2% (inactive)
4,CC1=CCC2(C)C3CCC4(C)C(O)CCC4C3CCC2(C)C1 (centres undefined),-17% (inactive)
5,CC1CCC2(NC1)OC1CC3C4CC=C5CC(O)CCC5(C)C4CCC3(C)C1C2C (centres undefined),78% (active) and -4% (inactive)
6,CCN1CCC(O)(c2ccc(Cl)c(Cl)c2)C(C(=O)c2ccc(Cl)c(Cl)c2)C1 (centres undefined),75% (active)
7,O=C(c1ccccc1)c1c(CC(O)c2ccccn2)n(C(=O)c2ccccc2)c2ccccc12 (centres undefined),6% (inactive)
8,CC(O[Si](c1ccccc1)(c1ccccc1)C(C)(C)C)[C@H](NC(=O)OC(C)(C)C)C(=O)O (some centres undefined),-13% (inactive)
9,CC(C)=CC1CC(C)C2(CCC3(C)CC4C(C(=O)CC4(C)O)/C(C=O)=C\CC32)O1 (centres undefined),99% (active)
10,CC(=O)O[C@H]1C[C@@H]2OC3C=C(C)CCC3(C)[C@@]1(C)[C@@]21CO1 (some centres undefined),99% (active)
11,O=C1NC(=O)C([N+](=O)[O-])C(=O)N1,0% (inactive)
12,N#C[S-].[Nd+3].c1ccc(-c2ccccn2)nc1.c1ccc(-c2ccccn2)nc1.c1ccc(-c2ccccn2)nc1,62% (inactive)
13,CC(=O)Nc1ccccc1[As](O[As](c1ccccc1)c1ccccc1NC(C)=O)c1ccccc1 (centres undefined),39% (inactive)
14,Oc1cccc[c]1[Hg][Cl],99% (active)
15,Nc1nc(N)c(-c2ccc(Cl)c(Cl)c2)c(CCc2ccc(CNC(=O)Nc3ccc(S(=O)(=O)F)cc3)cc2)n1,4% (inactive)
16,C1CC[N-]CC1.CC(=N\O)/C(C)=N/O.CC(=N\O)/C(C)=N/O.OC1[CH-]CCCC1.[Co+2],22% (inactive)
17,CC(=O)OC1C2(CC3N4C(=O)C5(CO)SSC4(CC31O)C(=O)N5C)OC(C)C(C)(C)C2=O (centres undefined),67% (inactive)
18,C[C@H]1C/C=C/[C@H]2[C@@H]3O[C@]3(C)[C@@H](C)[C@H]3[C@H](Cc4ccccc4)NC(=O)[C@]32OC(=O)O/C=C/[C@@](C)(O)C1=O,21% (inactive)
19,C1CC[N-]CC1.[Cl][Au]([Cl])[Cl],42% (inactive)
